In PubChem BioAssay (NCATS):
“And” between values parts separate entries of the source, which are not always exact repeats. Identical values can stand only once. Results filed as inconclusive are left out. The source made the active and inactive calls. Unless noted, the call rests on the fitted dose curve; in most records, active means well fitted curve in the direction sought with a large enough effect; inconclusive means small, poorly fitted or top-dose-only effect, or another doubt; inactive means no such curve, though single readings can be large; an effect the other way counts as inactive or inconclusive.

Assays:
[1] = Nrf2 qHTS screen for inhibitors: Validation (AID 493153; active means well fitted inhibition curve with a large enough effect in the main read-out, with a control signal flat, not every such curve was filed as active); details: Potency: luciferase luminescence; viability change: measured here: cytotoxicity max response
Method in brief: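 Concentration-response test in A549 ARE_Fluc reporter cells (5% FBS OPTI-MEM), compound exposure 18-24 h at 37°C, 5% CO2. Cell viability measured first by CellTiter-Fluor fluorescence; ARE-driven luciferase luminescence then measured as Nrf2 activity.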

[2] = qHTS for Inhibitors of Cell Surface uPA Generation: Validation Assay (AID 493164);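 further: RAW 264.7 macrophage cells exposed to compound for 18 h; 0% is about no effect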
Method in brief: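 Compounds are titrated over seven points (2.45 nM–38.3 uM final) onto pre-plated RAW 264.7 cells and incubated for 18 h. Retained intracellular ATP, measured with ATP-Lite, indicates blocked lethal factor entry.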

[3] = target: Galactokinase (Homo sapiens) (UniProt P51570); assay: qHTS Validation Assay for Inhibitors of Human Galactokinase (GALK) (AID 493189); further: 0% is about no effect
Method in brief: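 GALK (5 nM) with 35 uM ATP and 100 uM galactose in HEPES pH8.0, MgCl2, NaCl, DTT, BSA; 1 h at room temperature. Residual ATP read by Kinase-Glo Plus luminescence after 10 min.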

[4] = Validation screen for small molecules that induce DNA re-replication in SW480 colon adenocarcinoma cells (AID 504364); further: potency means the concentration at half of the fitted maximal effect
Method in brief: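 Read-out: total Hoechst intensity of nuclei by fluorescence scanning imager; hits raise the fraction of nuclei with elevated DNA content. Cells received compound for 48 hr at 37 C before a 40 min stain.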

[5] = target: Phosphoglycerate kinase, glycosomal (Trypanosoma brucei brucei) (UniProt P07378); assay: qHTS Validation Assay to Find Inhibitors of Phosphoglycerate Kinase (AID 504547);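 further: control wells lack PGK and mark full inhibition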
Method in brief: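 Compounds are pinned into the substrate/PGK mixture, and GAPDH (100nM final) is added to start the reaction by producing 1,3-BPG. After 60 minutes at room temperature, Kinase-Glo Plus is added and luminescence is measured 10 minutes later.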

[6] = target: phosphoglycerate mutase (Leishmania major) (UniProt Q4Q090); assay: qHTS Validation Assay to Find Inhibitors of Phosphoglycerate Mutase (AID 504548); details: Potency: inhibition qHTS; further: series mostly up to about 58 µM; on the % scale 0 is the no-effect control and ±100 the full control effect
Method in brief: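 Lm PGAM 1.25nM final; 100 mM TEA pH 7.6, 5 mM MgCl2, 0.01% Tween-20; 45 min RT; Kinase-GloPlus, 10 min; end-point luminescence. Enzyme-free wells as negative controls.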

[7] = target: Ubiquitin carboxyl-terminal hydrolase 1 (Homo sapiens) (UniProt O94782); assay: Inhibitors of USP1/UAF1: Pilot qHTS (AID 504865); further: nearly all actives have a fitted effect of over 35% in size; further: potency means the concentration at half of the fitted maximal effect
Method in brief: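 USP1/UAF1 complex (1nM) preincubated with compound 15 min at room temperature, then Ub-Rho substrate (150nM final) added. Fluorescence read kinetically at 480/540 nm, 6 reads every 60 seconds. Buffer: 50mM HEPES pH 7.8, 0.5mM EDTA, 0.1 mg/ml BSA, 1mM TCEP, 0.01% Tween-20.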

[8] = qHTS for Inhibitors of ATXN expression: Validation of Cytotoxic Assay (AID 588349); further: on the % scale 0 is the no-effect control and ±100 the full control effect
Method in brief: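 Cytotoxicity counter-screen: HEK293 cells exposed to compound titrations, 72 hr, 37 degrees C. Read-out is intracellular ATP (CellTiter Glo luminescence) as a viability measure.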

[9] = qHTS for Inhibitors of ATXN expression: Validation (AID 588378); further: series mostly up to about 57 µM; on the % scale 0 is the no-effect control and ±100 the full control effect; nearly all actives have a fitted effect of over 75% in size
Method in brief: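 Luminescence from an ATXN2-FFLuc reporter in HEK293 cells served as read-out after 24 h compound treatment at 37 degrees C; CellTiter-Fluor fluorescence was recorded first to assess viability.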

[10] = target: Peptidyl-prolyl cis-trans isomerase NIMA-interacting 1 (Homo sapiens) (UniProt Q13526); assay: qHTS Validation Assay to Find Inhibitors of Pin1 (AID 504536; active means well fitted inhibition curve with a large enough effect in the polarisation, with a control signal flat, not every such curve was filed as active; the % refers to the polarisation;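 further: 0% = full Pin1 enzyme wells and -100% = no-enzyme wells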)
Method in brief: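 Fluorescence polarization competition: compounds (titration) displace HiFluor-488-labeled Pin1-1b peptide from Pin1 (0.3 uM final) in pH 7.5 HEPES buffer with DTT, 10 min at room temperature; %Activity normalized to no-enzyme wells, curves fitted.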

[11] = target: DNA dC->dU-editing enzyme APOBEC-3G (Homo sapiens) (UniProt Q9HC16); assay: qHTS for inhibitors of Vif-A3G interactions: Validation (AID 588379); further: 0% is about no effect
Method in brief: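 Yellow fluorescence (Ex 488, Em 500-530) of Vif-coexpressing HeLa A3G-eYFP cells, scanned by Acumen cytometer, reports blocked A3G degradation. Cells plated at 700/well overnight at 37 deg C before compound addition, then a further overnight compound incubation at 37 deg C.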

[12] = target: Glucocorticoid receptor (Homo sapiens) (UniProt P04150); assay: qHTS assay for small molecule agonists of glucocorticoid receptor signaling (AID 588532; active means well fitted curve in the direction sought with a large enough effect in the signal ratio, with a control signal flat; the % refers to the signal ratio;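 further: 100% = dexamethasone at 0.1 µM and 0% = DMSO only wells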); details: HeLa MMTV-bla, beta-lactamase ratio, agonist, 18 h; stronger effect = higher value; percent of dexamethasone control, DMSO zero
Method in brief: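 HeLa GRE-bla reporter cells; 18 h compound exposure at 37 C; 2 h CCF4 loading at room temperature; fluorescence at 460 and 530 nm; EC50 by Hill equation.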

[13] = qHTS assay for small molecule antagonists of peroxisome proliferator-activated receptor delta signaling (AID 588535; active means well fitted inhibition curve with a large enough effect in the signal ratio, with a control signal flat, not every such curve was filed as active; the % refers to the signal ratio;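 on max response: cells co-treated with a PPAR-delta agonist as stimulator during compound exposure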); details: HEK293T PPARd-UAS-bla, beta-lactamase FRET ratio, 18 h; 460 nm channel
Method in brief: (§1)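 Beta-lactamase reporter read-out (405 nm excitation, 460/530 nm emission) after CCF4 loading for 2 hrs at RT. HEK293T PPAR-delta-UAS-bla cells, 2% charcoal/dextran FBS, compounds for 18 hrs at 37 C. Hill fit gave IC50 and efficacy.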

[14] = target: Peroxisome proliferator-activated receptor delta (Homo sapiens) (UniProt Q03181); assay: as above
Method in brief: as §1

Chain of Phosphoglycerate kinase, glycosomal (Trypanosoma brucei brucei) (P07378 whole entry, looked up): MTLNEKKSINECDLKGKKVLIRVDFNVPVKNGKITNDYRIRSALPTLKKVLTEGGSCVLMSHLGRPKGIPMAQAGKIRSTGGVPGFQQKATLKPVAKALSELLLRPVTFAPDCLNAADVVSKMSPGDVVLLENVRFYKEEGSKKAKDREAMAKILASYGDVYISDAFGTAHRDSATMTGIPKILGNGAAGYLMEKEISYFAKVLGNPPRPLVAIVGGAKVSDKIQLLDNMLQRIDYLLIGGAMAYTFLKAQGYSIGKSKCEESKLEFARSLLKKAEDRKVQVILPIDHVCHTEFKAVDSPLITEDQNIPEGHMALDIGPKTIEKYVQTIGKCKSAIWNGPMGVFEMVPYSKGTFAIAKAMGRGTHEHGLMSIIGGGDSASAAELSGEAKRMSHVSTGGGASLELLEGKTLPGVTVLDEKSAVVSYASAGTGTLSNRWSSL
Chain of phosphoglycerate mutase (Leishmania major) (Q4Q090 1-553): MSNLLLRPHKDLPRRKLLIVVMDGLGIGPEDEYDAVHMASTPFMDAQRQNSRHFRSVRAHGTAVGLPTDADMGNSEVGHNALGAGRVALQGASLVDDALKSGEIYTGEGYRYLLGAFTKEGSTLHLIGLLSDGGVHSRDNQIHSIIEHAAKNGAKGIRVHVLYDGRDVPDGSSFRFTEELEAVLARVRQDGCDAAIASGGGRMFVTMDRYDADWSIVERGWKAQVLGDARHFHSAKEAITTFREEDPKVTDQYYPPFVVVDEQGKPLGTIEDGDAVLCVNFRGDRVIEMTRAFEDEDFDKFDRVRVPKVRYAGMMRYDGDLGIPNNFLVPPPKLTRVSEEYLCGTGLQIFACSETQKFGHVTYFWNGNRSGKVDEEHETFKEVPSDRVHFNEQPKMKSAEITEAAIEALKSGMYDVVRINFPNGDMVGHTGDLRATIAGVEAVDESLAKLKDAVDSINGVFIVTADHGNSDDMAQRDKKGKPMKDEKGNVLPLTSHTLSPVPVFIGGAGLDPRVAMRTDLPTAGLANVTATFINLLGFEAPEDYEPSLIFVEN
Chain of DNA dC->dU-editing enzyme APOBEC-3G (Homo sapiens) (Q9HC16 whole entry, looked up): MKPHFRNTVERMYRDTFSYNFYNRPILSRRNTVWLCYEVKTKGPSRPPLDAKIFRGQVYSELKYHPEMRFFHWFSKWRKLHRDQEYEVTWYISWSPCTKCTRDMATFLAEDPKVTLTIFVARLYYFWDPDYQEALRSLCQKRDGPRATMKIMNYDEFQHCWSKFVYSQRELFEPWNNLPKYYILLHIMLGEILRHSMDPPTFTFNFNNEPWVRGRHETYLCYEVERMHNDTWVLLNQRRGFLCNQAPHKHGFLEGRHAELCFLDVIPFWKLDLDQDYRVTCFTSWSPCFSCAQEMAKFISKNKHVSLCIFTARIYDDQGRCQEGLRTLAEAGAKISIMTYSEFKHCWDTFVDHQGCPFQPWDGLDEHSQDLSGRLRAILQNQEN
Chain of Peptidyl-prolyl cis-trans isomerase NIMA-interacting 1 (Homo sapiens) (Q13526 whole entry, looked up): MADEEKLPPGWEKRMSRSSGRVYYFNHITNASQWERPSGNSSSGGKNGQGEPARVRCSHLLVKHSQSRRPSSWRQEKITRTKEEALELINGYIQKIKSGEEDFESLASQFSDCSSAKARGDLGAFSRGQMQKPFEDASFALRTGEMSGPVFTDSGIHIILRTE
Chain of Galactokinase (Homo sapiens) (P51570 whole entry, looked up): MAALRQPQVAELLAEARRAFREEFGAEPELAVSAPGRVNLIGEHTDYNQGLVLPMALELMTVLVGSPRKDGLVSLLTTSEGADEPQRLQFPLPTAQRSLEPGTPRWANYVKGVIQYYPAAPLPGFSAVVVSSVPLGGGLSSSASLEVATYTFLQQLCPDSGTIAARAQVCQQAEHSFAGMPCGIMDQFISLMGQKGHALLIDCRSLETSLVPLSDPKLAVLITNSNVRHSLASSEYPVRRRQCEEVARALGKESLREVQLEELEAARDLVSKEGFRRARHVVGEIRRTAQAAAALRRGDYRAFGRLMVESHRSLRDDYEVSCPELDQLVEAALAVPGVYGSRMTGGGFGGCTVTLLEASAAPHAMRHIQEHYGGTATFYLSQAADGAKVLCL
Chain of Ubiquitin carboxyl-terminal hydrolase 1 (Homo sapiens) (O94782 whole entry, looked up): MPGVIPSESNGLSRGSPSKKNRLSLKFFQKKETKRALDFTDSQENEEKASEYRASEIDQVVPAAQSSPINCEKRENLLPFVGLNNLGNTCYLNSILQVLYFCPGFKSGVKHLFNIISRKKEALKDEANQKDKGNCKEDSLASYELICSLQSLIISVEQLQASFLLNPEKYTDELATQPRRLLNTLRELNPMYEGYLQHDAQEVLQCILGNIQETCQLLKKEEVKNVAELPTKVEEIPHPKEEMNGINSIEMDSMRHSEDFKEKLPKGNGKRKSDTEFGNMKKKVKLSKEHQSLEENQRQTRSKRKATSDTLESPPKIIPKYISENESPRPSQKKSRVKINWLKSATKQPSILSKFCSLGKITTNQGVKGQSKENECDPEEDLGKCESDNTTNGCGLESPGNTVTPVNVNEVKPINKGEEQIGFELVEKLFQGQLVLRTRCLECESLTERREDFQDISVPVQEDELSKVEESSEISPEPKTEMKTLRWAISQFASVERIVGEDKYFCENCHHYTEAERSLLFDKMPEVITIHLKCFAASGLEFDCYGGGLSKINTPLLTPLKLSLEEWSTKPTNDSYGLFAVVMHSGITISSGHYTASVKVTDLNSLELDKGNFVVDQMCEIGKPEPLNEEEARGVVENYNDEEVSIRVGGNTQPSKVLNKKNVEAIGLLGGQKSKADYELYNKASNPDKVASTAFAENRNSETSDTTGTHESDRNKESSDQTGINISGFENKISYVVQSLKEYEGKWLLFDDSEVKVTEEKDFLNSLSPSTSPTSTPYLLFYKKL
Chain of Glucocorticoid receptor (Homo sapiens) (P04150 whole entry, looked up): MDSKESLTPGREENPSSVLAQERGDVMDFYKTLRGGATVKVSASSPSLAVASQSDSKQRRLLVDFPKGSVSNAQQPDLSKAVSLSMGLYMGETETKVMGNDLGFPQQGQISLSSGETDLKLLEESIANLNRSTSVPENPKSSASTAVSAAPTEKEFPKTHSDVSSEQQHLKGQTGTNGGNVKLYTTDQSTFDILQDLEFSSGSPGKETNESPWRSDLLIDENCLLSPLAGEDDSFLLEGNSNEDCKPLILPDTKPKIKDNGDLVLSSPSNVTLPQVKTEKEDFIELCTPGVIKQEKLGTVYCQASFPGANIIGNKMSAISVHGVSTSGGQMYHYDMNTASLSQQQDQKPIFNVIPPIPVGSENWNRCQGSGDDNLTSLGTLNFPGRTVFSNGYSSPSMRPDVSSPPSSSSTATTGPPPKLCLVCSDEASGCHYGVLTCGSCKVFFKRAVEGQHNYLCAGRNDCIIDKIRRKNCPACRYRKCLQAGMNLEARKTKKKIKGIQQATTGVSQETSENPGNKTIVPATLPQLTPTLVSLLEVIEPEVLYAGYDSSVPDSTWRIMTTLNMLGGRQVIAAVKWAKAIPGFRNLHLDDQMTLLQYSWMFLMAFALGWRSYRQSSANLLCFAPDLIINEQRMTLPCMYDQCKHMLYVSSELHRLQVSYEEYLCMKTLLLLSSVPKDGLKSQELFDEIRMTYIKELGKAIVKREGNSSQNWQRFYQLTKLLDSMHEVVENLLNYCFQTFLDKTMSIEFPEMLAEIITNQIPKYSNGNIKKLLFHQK
Chain of Peroxisome proliferator-activated receptor delta (Homo sapiens) (Q03181 whole entry, looked up): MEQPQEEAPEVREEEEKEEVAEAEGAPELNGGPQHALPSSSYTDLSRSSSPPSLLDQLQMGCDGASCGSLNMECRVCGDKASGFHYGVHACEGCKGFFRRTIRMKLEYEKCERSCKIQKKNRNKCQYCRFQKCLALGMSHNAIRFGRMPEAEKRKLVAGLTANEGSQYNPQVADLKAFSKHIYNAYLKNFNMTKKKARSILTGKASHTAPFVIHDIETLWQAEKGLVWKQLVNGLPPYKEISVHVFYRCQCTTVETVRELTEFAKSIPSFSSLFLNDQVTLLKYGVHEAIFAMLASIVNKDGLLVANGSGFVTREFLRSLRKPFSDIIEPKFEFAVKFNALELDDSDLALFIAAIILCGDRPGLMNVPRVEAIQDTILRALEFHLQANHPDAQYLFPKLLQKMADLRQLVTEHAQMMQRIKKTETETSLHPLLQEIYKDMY

O=C(O)C1CN(CCCP(=O)(O)O)CCN1 (stereo unspecified)
8.53%: viability change [1]
inactive: Potency [1] | outcome [2] | Potency [3] | Potency [4] | Potency [5] | Potency [6] | Potency [7] | Potency [8] | Potency [9]

O[Si](CCCN1CCCCC1)(c1ccc(F)cc1)C1CCCCC1 (stereo unspecified)
inactive: Potency [1] | outcome [2] | Potency [3] | Potency [10] | Potency [5] | Potency [6] | Potency [7]
-4.41%: viability change [1]

O=C1Cc2c([nH]c3ccc(Br)cc23)-c2ccccc2N1
inactive: Potency [1] | outcome [2] | Potency [3] | Potency [5] | Potency [6] | Potency [7]
3.96%: viability change [1]

NC1(C(=O)O)CC1
4.01%: viability change [1]
inactive: Potency [1] | outcome [2] | Potency [4] | Potency [10] | Potency [5] | Potency [6] | Potency [7] | Potency [8] | Potency [9]

CC1=C(C(=O)O)N2C(=O)[C@@H](NC(=O)C(N)C3=CCC=CC3)[C@H]2SC1 (stereo partly specified)
3.51%: viability change [1]
inactive: Potency [1] | outcome [2] | Potency [3] | Potency [4] | Potency [5] | Potency [6] | Potency [7] | Potency [8] | Potency [9]

Nc1ccc(-c2ccc3ccccc3n2)cc1
inactive: Potency [1] | outcome [2] | Potency [3] | Potency [10] | Potency [5] | Potency [6] | Potency [7] | Potency [8] | Potency [9]
-6.75%: viability change [1]

NCC(O)C1CCCCCCC1 (stereo unspecified)
3.56%: viability change [1]
inactive: Potency [1] | outcome [2] | Potency [4] | Potency [10] | Potency [5] | Potency [6] | Potency [7]

CO/N=C(\C(=O)N[C@@H]1C(=O)N2C(C(=O)O)=C(CSc3nc(=O)c(O)nn3C)CSC12)c1csc(N)n1 (stereo partly specified)
3.25%: viability change [1]
inactive: Potency [1] | outcome [2] | Potency [3] | Potency [4] | Potency [5] | Potency [7] | Potency [9]

CCN(c1nc(N)c(C(=O)N=C(N)N)nc1Cl)C(C)C
-6.66%: viability change [1]
inactive: Potency [1] | outcome [2] | Potency [4] | Potency [10] | Potency [5] | Potency [6] | Potency [7] | Potency [8]

Cc1nc(N=Nc2ccc(S(=O)(=O)O)cc2S(=O)(=O)O)c(COP(=O)(O)O)c(C=O)c1O
inactive: Potency [1] | outcome [2] | Potency [3] | Potency [4] | Potency [5] | Potency [6] | Potency [7] | Potency [8] | Potency [9] | Potency [11]
-3.73%: viability change [1]

COc1cccc(OC)c1OCCNCC1CSc2ccccc2O1 (stereo unspecified)
inactive: Potency [1] | outcome [2] | Potency [3] | Potency [10] | Potency [6]
-8.63%: viability change [1]

Cc1ccccc1/C=C/C1=NCCN1
-20.2%: viability change [1]
inactive: Potency [1] | outcome [2] | Potency [3] | Potency [10] | Potency [5] | Potency [6] | Potency [7]

NS(=O)(=O)c1cccc2c1c([N+](=O)[O-])cc1nc(O)c(O)nc12
-15.2%: viability change [1]
inactive: Potency [1] | outcome [2] | Potency [3] | Potency [4] | Potency [5] | Potency [6] | Potency [9] | Potency [11]

C=CCn1c(=O)c2c(nc(-c3ccc(S(=O)(=O)O)cc3)n2C)n(C)c1=O
inactive: Potency [1] | outcome [2] | Potency [3] | Potency [4] | Potency [5] | Potency [6] | Potency [7] | Potency [9]
9.3%: viability change [1]

CCCn1c(=O)c2[nH]c(C3CCCC3)nc2n(CCC)c1=O
inactive: Potency [1] | outcome [2] | Potency [3] | Potency [10] | Potency [5] | Potency [6] | Potency [7] | Potency [8] | Potency [9] | Potency [11]
-6.17%: viability change [1]

CC1=C(/C=C/C(C)=C/C=C/C(C)=C\C(=O)O)C(C)(C)CCC1
inactive: Potency [1] | outcome [2] | Potency [3] | Potency [4] | Potency [6] | Potency [7] | Potency [8] | activation [12] -7.34% | outcome [14]
8.59%: viability change [1]
61.4%: max response [13]

O=c1cc(-c2ccccc2)[nH]c2nc(Cl)ccc12
active: Potency [4] 1.84 µM
-13.6%: viability change [1]
inactive: Potency [1] | outcome [2] | Potency [3] | Potency [5] | Potency [6] | Potency [8] | Potency [9]

CCCCCC[C@@H]([C@@H](C)O)n1cnc2c(N)ncnc21
inactive: Potency [1] | outcome [2] | Potency [3] | Potency [4] | Potency [5] | Potency [6] | Potency [7] | Potency [9] | Potency [11]
0.22%: viability change [1]

COc1ccc(C(=O)NCc2cccnc2)cc1C(=O)NCc1cccnc1
-5.34%: viability change [1]
inactive: Potency [1] | outcome [2] | Potency [3] | Potency [4] | Potency [5] | Potency [7] | Potency [8] | Potency [9]

O=c1[nH]c(=O)c2nc3ccccc3nc2[nH]1
-5.91%: viability change [1]
inactive: Potency [1] | outcome [2] | Potency [3] | Potency [4] | Potency [5] | Potency [6] | Potency [8] | Potency [9]

Cc1nc(N=Nc2cc(S(=O)(=O)O)c3cc([N+](=O)[O-])cc(S(=O)(=O)O)c3c2)c(COP(=O)(O)O)c(C=O)c1O
active: Potency [7] 50.1 µM and 39.8 µM
inactive: Potency [1] | outcome [2] | Potency [3] | Potency [4] | Potency [5] | Potency [6] | Potency [8] | Potency [11]
-14.8%: viability change [1]

NC1(C(=O)O)CCc2cc(C(=O)O)ccc21 (stereo unspecified)
-0.824%: viability change [1]
inactive: Potency [1] | outcome [2] | Potency [3] | Potency [4] | Potency [5] | Potency [7] | Potency [8] | Potency [9]

CCCCCCCCCCC/C=C\C(C)(C)/C=C\CCCC(=O)O
inactive: Potency [1] | outcome [2] | Potency [3] | Potency [4] | Potency [5] | Potency [6] | Potency [8] | Potency [9]
active: Potency [7] 28.2 µM
3.47%: viability change [1]

CCCCCCC/C=C\CCCCCCCCC(=O)O
3.91%: viability change [1]
active: Potency [7] 39.8 µM
inactive: Potency [1] | outcome [2] | Potency [3] | Potency [4] | Potency [5] | Potency [6] | Potency [8] | Potency [9]
